Hits are enriched below; roughly 6.8% of the tested compounds scored in any of these assays.
Pf Dd2 growth: P. falciparum Dd2 growth inhibitors, primary screen, SYBR Green fluorescence, single dose replicates. 72 h; hits give low values. activity change, % at 10 µM. 2.3% of 94,000 active; in the data active = activity change below about -80%; inconclusive = no clear call, values can overlap the other calls
C diff HTS: C. difficile growth inhibitors, primary screen, HTS; 0.25% of 86,000 active; growth activity, negative = inhibition, % at 16 µg/mL (by protocol); Clostridium difficile clinical isolate growth, OD600, 24 h; hits give low values;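 active = mean growth activity at or below -80% and every replicate also at or below -80%; inconclusive = mean at or below -80% but some replicate above -80%; inactive = mean growth activity above -80%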;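 note: 0% = DMSO wells and -100% = levofloxacin 16 µg/mL wells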
T cruzi growth: T. cruzi intracellular proliferation inhibitors, primary screen, cell-based, beta-gal Tulahuen parasites, NIH3T3 host, luminescence | T. cruzi beta-gal in NIH3T3, GalScreen luminescence, 90 h | inhibition, % at 8.34 µM | 5.9% of 77,000 active | AID 624255, 2012;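 active = mean inhibition above about 93%, with at least 55% of replicates each passing it, limit read from the data, passing the limit was not always enough; inconclusive = only one of those two conditions holds; inactive = neither condition holds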
Starred values were filed as active, the others as inactive.

How did C[C@H]1CN([C@@H](C)CO)S(=O)(=O)c2ccc(-c3ccccc3)cc2O[C@H]1CN(C)Cc1cccnc1 do in these assays?
Pf Dd2 growth: -22; C diff HTS: 3; T cruzi growth: 94

How did CCCN(C)C[C@H]1OCCCC[C@@H](C)Oc2ccc(NC(=O)Nc3ccc(C(F)(F)F)cc3)cc2C(=O)N([C@@H](C)CO)C[C@H]1C do in these assays?
Pf Dd2 growth: -77; C diff HTS: -107*; T cruzi growth: 26

What do the screens show for `COc1ccccc1C#Cc1ccc2c(c1)[C@H]1NCC[C@H]1[C@@H](CO)N2`?
Pf Dd2 growth: -87*; C diff HTS: 0

What do the screens show for `C[C@@H]1CCCCO[C@@H](CN(C)S(=O)(=O)c2ccccc2)[C@@H](C)CN([C@H](C)CO)C(=O)c2cc(NS(=O)(=O)c3ccc(F)cc3)ccc2O1`?
Pf Dd2 growth: -5; C diff HTS: -4; T cruzi growth: 22

Results for CO[C@@H]1CN(C)C(=O)c2ccc(NC(=O)NC(C)C)cc2OC[C@H](C)N(CC2CC2)C[C@@H]1C ?
Pf Dd2 growth: -2; T cruzi growth: -10

What do the screens show for `C[C@H](CO)N1C[C@H](C)[C@H](CN(C)C(=O)Cc2ccccc2)Oc2cc(C#CC3CCCC3)ccc2S1(=O)=O`?
Pf Dd2 growth: -20; C diff HTS: 0

How did O=C(Nc1ccc(F)cc1)N[C@H]1CC[C@@H](CC(=O)N2CCOCC2)O[C@@H]1CO do in these assays?
Pf Dd2 growth: 8; T cruzi growth: 0

How did CC(C)(O)C#Cc1ccc([C@H]2[C@@H](CO)N3CCCCN(Cc4ccccc4F)C[C@@H]23)cc1 do in these assays?
Pf Dd2 growth: 6; C diff HTS: 6; T cruzi growth: 85

Results for Cc1cccc(-c2ccc([C@H]3[C@@H](CO)N4CCCCN(C(=O)c5ccncc5)C[C@@H]34)cc2)c1 ?
Pf Dd2 growth: 18; C diff HTS: 4; T cruzi growth: 79

What do the screens show for `Cc1nc(N2[C@H](CO)[C@H](c3ccccc3)[C@H]2CNCC2CCCC2)sc1C`?
Pf Dd2 growth: -90*; C diff HTS: 27

How did CCCNC(=O)C[C@@H]1CC[C@@H]2[C@H](COC[C@H](O)CN2Cc2cccc(F)c2)O1 do in these assays?
Pf Dd2 growth: 9; C diff HTS: 2; T cruzi growth: 23

Results for C[C@H](CO)N1C[C@H](C)[C@H](CN(C)Cc2ccc(C(=O)Nc3ccccc3N)cc2)Oc2c(NS(=O)(=O)c3ccc(F)cc3)cccc2C1=O ?
Pf Dd2 growth: -85*; C diff HTS: 10

How did COc1ccc2c3c(n(C)c2c1)[C@H](CO)N(C(=O)C1CCCC1)CC31CN(C(=O)CC2CC2)C1 do in these assays?
Pf Dd2 growth: -85*; C diff HTS: 3

How did COc1ccc(S(=O)(=O)N(C)C[C@H]2Oc3ccc(NC(=O)c4ccncc4)cc3CC(=O)N([C@@H](C)CO)C[C@@H]2C)cc1 do in these assays?
Pf Dd2 growth: 44; C diff HTS: 5; T cruzi growth: 15

Results for C/C=C/c1ccc2c(c1)O[C@H](CN(C)S(C)(=O)=O)[C@@H](C)CN([C@H](C)CO)S2(=O)=O ?
Pf Dd2 growth: 4; C diff HTS: 3; T cruzi growth: -11

Results for C[C@H](CO)N1C[C@H](C)[C@H](CN(C)Cc2ccc3c(c2)OCO3)Oc2c(NS(=O)(=O)c3ccc(Cl)cc3)cccc2C1=O ?
Pf Dd2 growth: -16; C diff HTS: 5

What do the screens show for `CCCc1cn(CC[C@@H]2CC[C@H](NC(=O)C3CCOCC3)[C@H](CO)O2)nn1`?
Pf Dd2 growth: -11; C diff HTS: 2; T cruzi growth: 73

Results for COc1ccc(C#Cc2ccc([C@@H]3[C@@H](CO)N4CCCCN(C(=O)Nc5cccc(F)c5)C[C@@H]34)cc2)cc1 ?
Pf Dd2 growth: -24; C diff HTS: 51; T cruzi growth: 65

How did CNC[C@H]1OCCCC[C@H](C)Oc2ccc(NC(=O)Nc3ccccc3)cc2C(=O)N([C@H](C)CO)C[C@@H]1C do in these assays?
Pf Dd2 growth: 30; C diff HTS: -3; T cruzi growth: 15

What do the screens show for `COc1ccc(S(=O)(=O)N(C)C[C@@H]2OCCCC[C@H](C)Oc3ccc(NC(=O)Cc4ccccc4)cc3C(=O)N([C@@H](C)CO)C[C@@H]2C)cc1`?
Pf Dd2 growth: -83*; C diff HTS: 11; T cruzi growth: 102

What do the screens show for `COc1ccc2c3c(n(C)c2c1)[C@H](CO)N(Cc1cccc(F)c1)CC31CCN(C(=O)Cc2ccccc2)CC1`?
Pf Dd2 growth: -83*; C diff HTS: 7

What do the screens show for `C[C@@H]1CCCCO[C@H](CN(C)Cc2ccncc2)[C@H](C)CN([C@H](C)CO)C(=O)c2cc(NS(=O)(=O)c3ccccc3)ccc2O1`?
Pf Dd2 growth: -44; C diff HTS: 2; T cruzi growth: 29

Results for C[C@@H]1CN([C@H](C)CO)C(=O)c2cc(NC(=O)NC3CCCCC3)ccc2O[C@@H](C)CCCCO[C@@H]1CN(C)S(=O)(=O)c1ccc(F)cc1 ?
Pf Dd2 growth: -84*; C diff HTS: 19; T cruzi growth: 34

Results for C[C@@H]1CN([C@@H](C)CO)C(=O)Cc2cc(NC(=O)Nc3ccc(C(F)(F)F)cc3)ccc2O[C@H]1CN(C)C(=O)Nc1cccc2ccccc12 ?
Pf Dd2 growth: -78; C diff HTS: -3; T cruzi growth: 33

What do the screens show for `C/C=C/c1ccc2c(c1)O[C@@H](CN(C)S(=O)(=O)c1ccccc1)[C@@H](C)CN([C@@H](C)CO)S2(=O)=O`?
Pf Dd2 growth: -36; C diff HTS: 11; T cruzi growth: 65

What do the screens show for `CO[C@H]1CN(C)C(=O)c2cc(NC(=O)C3CC3)ccc2OC[C@@H](C)N(C(=O)CN(C)C)C[C@@H]1C`?
Pf Dd2 growth: 26; C diff HTS: -1; T cruzi growth: -14

Results for CC(C)NC(=O)N(C)C[C@H]1OCCCC[C@H](C)Oc2ccc(NC(=O)C3CCCCC3)cc2C(=O)N([C@H](C)CO)C[C@@H]1C ?
Pf Dd2 growth: -5; C diff HTS: 1; T cruzi growth: 31

How did CNC[C@H]1OCCCC[C@H](C)Oc2ccc(NC(=O)NC3CCCCC3)cc2C(=O)N([C@@H](C)CO)C[C@@H]1C do in these assays?
Pf Dd2 growth: 30; C diff HTS: -4; T cruzi growth: 20

What do the screens show for `CN1CCCCN2[C@H](CO)[C@@H](c3ccc(/C=C/c4ccccc4)cc3)[C@H]2C1`?
Pf Dd2 growth: -11; C diff HTS: 6; T cruzi growth: 59

What do the screens show for `COc1ccc2c3c([nH]c2c1)[C@H](CO)N(Cc1ccncc1)CC31CN(Cc2ccc(-c3ccccn3)cc2)C1`?
Pf Dd2 growth: -89*; C diff HTS: 5

Results for CO[C@H]1CN(C)C(=O)c2cc(NC(=O)c3cnccn3)ccc2OC[C@H](C)N(C)C[C@@H]1C ?
Pf Dd2 growth: 29; T cruzi growth: 39

What do the screens show for `COc1cccc(-c2ccc3c(c2)O[C@@H](CN(C)C(=O)C2CCC2)[C@@H](C)CN([C@H](C)CO)S3(=O)=O)c1`?
Pf Dd2 growth: 10; C diff HTS: -1; T cruzi growth: 44

Results for C[C@@H]1CCCCO[C@H](CN(C)C(=O)Nc2ccc(C(F)(F)F)cc2)[C@@H](C)CN([C@H](C)CO)C(=O)c2cc(NC(=O)Cc3ccccc3)ccc2O1 ?
Pf Dd2 growth: -88*; C diff HTS: 1; T cruzi growth: 88

Results for Cc1noc(C)c1NC(=O)Nc1ccc2c(c1)C(=O)N([C@@H](C)CO)C[C@@H](C)[C@H](CN(C)C(=O)Nc1ccc3c(c1)OCO3)OCCCC[C@@H](C)O2 ?
Pf Dd2 growth: 25; C diff HTS: -2; T cruzi growth: 21
